Substitutions are numbered along the chain they refer to.
Assays:
Assay in all cases: HT-SELEX; high values mean tight binding
Conditions in all cases: protein: recombinant; vector His6-GST; dsDNA, one strand shown
SALL4 ZFC4 WT (HT-SELEX) = molecular target: T1, SALL4 ZFC4 WT (HT-SELEX) (Mus musculus, UniProt Q8BX22 870-940)
T1 sequence: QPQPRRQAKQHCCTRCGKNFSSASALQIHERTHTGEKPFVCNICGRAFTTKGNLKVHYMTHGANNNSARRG
Outline: (§1)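 DNA from a random library (1.5 µg in the first cycle, 200 ng afterwards) was incubated with purified recombinant mouse SALL4 zinc finger cluster 4, residues 870–940 (1 µg), for 10 min at room temperature in 100 µl buffer: 10 mM Tris–HCl pH 7.5, 50 mM NaCl, poly(dI-dC), DTT. Bound complexes were pulled down on Ni2+ beads, washed and PCR-amplified, and the selection was repeated for up to 6 cycles in triplicate. MiSeq reads were scanned for 6-mers, and binding signal is each canonical k-mer's read fraction as fold change over the initial random library.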

[1] = molecular target: T2, SALL4 ZFC4 R900W (HT-SELEX) (Mus musculus, UniProt Q8BX22 870-940, R900W)
T2 sequence: T1 sequence with R31W
Outline: as §1

[2] = molecular target: T3, SALL4 ZFC4 G921D (HT-SELEX) (Mus musculus, UniProt Q8BX22 870-940, G921D)
T3 sequence: T1 sequence with G52D
Outline: as §1

Sequence	binding signal (SALL4 ZFC4 WT (HT-SELEX))	binding signal [1]	binding signal [2]
GAGTTA	1.47 ± 0.0406 fold-change vs cycle 0	1.52 ± 0.0183 fold-change vs cycle 0	1.45 ± 0.0562 fold-change vs cycle 0
CCTGAC	0.451 ± 0.0407 fold-change vs cycle 0	0.547 ± 0.0213 fold-change vs cycle 0	0.654 ± 0.0358 fold-change vs cycle 0
ACTTCC	0.854 ± 0.0494 fold-change vs cycle 0	1.02 ± 0.0553 fold-change vs cycle 0	1.03 ± 0.0487 fold-change vs cycle 0
ACGTGG	0.369 ± 0.00823 fold-change vs cycle 0	0.462 ± 0.0221 fold-change vs cycle 0	0.54 ± 0.0513 fold-change vs cycle 0
CGTTCA	0.712 ± 0.0321 fold-change vs cycle 0	0.811 ± 0.0256 fold-change vs cycle 0	0.871 ± 0.0211 fold-change vs cycle 0
ATGTAA	2.3 ± 0.158 fold-change vs cycle 0	2.09 ± 0.134 fold-change vs cycle 0	1.83 ± 0.187 fold-change vs cycle 0
AGGACA	0.769 ± 0.0198 fold-change vs cycle 0	0.906 ± 0.0391 fold-change vs cycle 0	0.947 ± 0.0205 fold-change vs cycle 0
CCTTAC	0.944 ± 0.0541 fold-change vs cycle 0	1.06 ± 0.0559 fold-change vs cycle 0	1.04 ± 0.0333 fold-change vs cycle 0
GTGTAA	1.24 ± 0.0525 fold-change vs cycle 0	1.37 ± 0.0544 fold-change vs cycle 0	1.28 ± 0.0793 fold-change vs cycle 0
AGTACC	0.813 ± 0.0272 fold-change vs cycle 0	0.947 ± 0.0311 fold-change vs cycle 0	0.981 ± 0.037 fold-change vs cycle 0
CTAAGA	1.36 ± 0.0387 fold-change vs cycle 0	1.51 ± 0.0736 fold-change vs cycle 0	1.42 ± 0.0981 fold-change vs cycle 0
CGGAAG	0.465 ± 0.0113 fold-change vs cycle 0	0.58 ± 0.0281 fold-change vs cycle 0	0.707 ± 0.0759 fold-change vs cycle 0
CTCCAG	0.482 ± 0.0297 fold-change vs cycle 0	0.584 ± 0.0424 fold-change vs cycle 0	0.667 ± 0.0339 fold-change vs cycle 0
AACACG	0.6337 ± 0.00219 fold-change vs cycle 0	0.737 ± 0.0205 fold-change vs cycle 0	0.823 ± 0.0377 fold-change vs cycle 0
ACGAGA	0.811 ± 0.0345 fold-change vs cycle 0	0.922 ± 0.0447 fold-change vs cycle 0	0.957 ± 0.0409 fold-change vs cycle 0
ATCTCG	0.777 ± 0.0506 fold-change vs cycle 0	0.837 ± 0.0514 fold-change vs cycle 0	0.933 ± 0.0422 fold-change vs cycle 0
CTCGTC	0.385 ± 0.0153 fold-change vs cycle 0	0.487 ± 0.019 fold-change vs cycle 0	0.571 ± 0.0514 fold-change vs cycle 0
ACGGGA	0.422 ± 0.0189 fold-change vs cycle 0	0.506 ± 0.0223 fold-change vs cycle 0	0.583 ± 0.0299 fold-change vs cycle 0

— publication PMC9838217, “Structure of SALL4 zinc finger domain reveals link between AT-rich DNA binding and Okihiro syndrome”
